Screening results from PubChem.
The list is not random: actives were taken first. Their share in the collection is about 17%.
TDP1 cell CPT – DT40-hTDP1 cell growth loss with CPT. chicken DT40 Tdp1-/-;hTDP1 cells + 20 nM CPT, ATP luminescence, 48 h. Potency, µM (highest dose often 46.2 µM), without a hit: at the highest dose activity change, negative = growth inhibition, hits mostly inhibitors. 420,000 compounds, 12% hits; also: % is scaled to controls: 0 for no effect and ±100 for the full control effect; nearly all actives have a fitted effect of over 55% in size
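Chicken DT40 Tdp1-/- cells complemented with human TDP1, 400 cells/well, exposed to compounds plus 20 nM camptothecin for at least 48 h at 37 C; viability read as ATP content by CellTiter-Glo luminescence.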
DT40 TDP1 no CPT – qHTS for Inhibitors of human tyrosyl-DNA phosphodiesterase 1 (TDP1): qHTS in cells in absence of CPT; DT40 Tdp1-/- hTDP1 cells, no CPT, ATP luminescence, 48 h; Potency, µM (highest dose often 46.2 µM), for inactives: at the highest dose activity change, negative = growth inhibition, hits mostly inhibitors; 420,000 compounds, 15% hits; also: % is scaled to controls: 0 for no effect and ±100 for the full control effect; nearly all actives have a fitted effect of over 55% in size
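Chicken DT40 Tdp1-/- cells complemented with human TDP1, screened without camptothecin (DMSO vehicle only), 400 cells/well. Compounds pin-transferred, cells incubated at 37 °C for at least 48 hr. Growth read as ATP-dependent luminescence (CellTiter-Glo, 30 min at RT).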
TGFb SMAD3 inh – TGF-b pathway inhibition | HepG2 CAGA-GFP TGF-b/SMAD3 reporter, GFP fluorescence, 18 h; TGF-beta stimulated, 500 pg/mL final | Potency, µM (top dose mostly 46.1 µM), inactives show top-dose activity, negative = inhibition, usual class: inhibitors | 410,000 compounds, 1.2% hits; also: % is scaled to controls: 0 for no effect and ±100 for the full control effect; nearly all actives have a fitted effect of over 65% in size
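Per well, imaged GFP fluorescence of HEPG2 CAGA-GFP cells gives the signal; cells get compound, then TGF-beta (500 pg/mL final), 18 h at 37 degrees C; %Activity versus -TGF-beta and +DMSO controls.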
S2 tox – reduces viability in counter-screen for ATXN expression inhibitors; S2 cells (HEK-293 line with an ATXN2-luciferase reporter) viability, CellTiter-Fluor protease fluorescence, 24 h; Potency, µM (top dose mostly 56.7 µM), usual class: cytotoxic; 400,000 compounds, 0.49% hits; AID 651635; also: nearly all actives have a fitted effect of over 40% in size
ATXN2 expr inh – reduces ATXN2 reporter expression in HEK-293 cells; Potency, µM (titrated, usually from 57 µM), for the others: top-dose activity change, negative = inhibition, most hits filed as inhibitors; AID 1745845; 360,000 compounds, 0.72% hits; HEK-293 ATXN2-luciferase reporter, luminescence, 24 h; also: % is scaled to controls: 0 for no effect and ±100 for the full control effect; nearly all actives have a fitted effect of over 55% in size
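ATXN2-luciferase reporter cells (luciferase flanked by upstream and downstream ATXN2 gene portions) were treated 24 h at 37 °C with compounds at up to 57 uM. SteadyGlo luminescence gave expression; GF-AFC fluorescence gave viability.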
HepG2 tox – kills HepG2 cells in TGF-b inhibitor counter-screen | HepG2 CAGA-GFP viability, ATP luminescence, 18 h | Potency, µM (top dose mostly 46.1 µM), inactives show at the top dose activity change, negative = cytotoxicity, usual class: cytotoxic | 410,000 compounds, 0.76% hits | AID 588856
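HepG2 CAGA-GFP cells (1000/well, DMEM with 1% FBS) received compound, then TGF-beta at 500 pg/mL final, and were incubated 18 hours at 37 degrees C. Viability was read by CellTiter-Glo luminescence. Media-only wells were set as complete cell-killing and DMSO as no toxicity.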
An asterisk follows results filed as active; i = inactive; ? = inconclusive; / = not tested or not shown; [ ] = another dose, or the depositor's remark. Calls follow the shape of the dose curve; as a rule, active = well fitted curve in the direction sought with a large enough effect; inconclusive = small, poorly fitted or top-dose-only effect, or another doubt; inactive = no such curve, though single readings can be large; an effect the other way counts as inactive or inconclusive. Potency is read from the fitted curve at half-maximal effect.

SMILES	TDP1 cell CPT	DT40 TDP1 no CPT	TGFb SMAD3 inh	S2 tox	ATXN2 expr inh	HepG2 tox
CCCCC(c1nnnn1CCOC)N1CCN(C(=O)c2ccco2)CC1 (stereo unspecified)	18.4µM*	-16.7%	9.5%	i	-7.0%	-84.0%
Cc1cc(S(=O)(=O)N2CCN(CC(=O)N(C)Cc3ccccc3)CC2)ccc1Br	?	14.6µM*	0.0%	i	-32.7%	-7.9%
OCCN(CCO)c1nc(-c2ccccc2)nc2c1oc1ccccc12	16.4µM*	?	-5.5%	i	/	1.1%
COC(=O)C[C@@H]1CC[C@@H](NC(=O)Nc2cc(F)ccc2F)[C@@H](CO)O1	-16.5%	-5.0%	/	/	/	/
COc1ccc2ccccc2c1CNC(C)c1ccccc1 (stereo unspecified)	7.31µM*	10.3µM*	4.5%	i	/	-29.5%
Cc1ccc2nc(-c3ccc(C)s3)c(Nc3ccc4c(c3)OCCO4)n2c1	23.1µM*	?	-4.5%	i	86.9%	-16.9%
CCOc1ccc(-c2nc3c(C#N)c[nH]n3c2NC2CCCCC2)cc1	8.2µM*	7.31µM*	?	i	26.9%	-52.4%
Cc1ccc(/C=N/n2c(C)nnc2C)cc1	-8.2%	-1.0%	-3.6%	i	-12.6%	-14.0%
CCCc1nc2ccc(C)cn2c1Cc1ccc(C)cc1	20.6µM*	18.4µM*	?	25.1µM*	?	-21.7%
CSCCC(C(=O)Nc1c(C)cccc1C)N1CCN(c2ccc(C(F)(F)F)cn2)CC1 (stereo unspecified)	-4.5%	-26.1%	0.0%	i	3.6%	2.6%
C=CCn1ccc(O)c(Cc2ccc(Cl)cc2)c1=O	-17.4%	18.7%	53.8%	i	-3.5%	11.6%
O=C(CCSc1ccc(Cl)cc1)N1CCN(c2ncccn2)CC1	13µM*	?	-14.8%	i	46.5%	-23.6%
O=C(NCCNC(=O)c1ccc(-c2ccc(Cl)c(Cl)c2)o1)c1cnccn1	?	14.6µM*	-15.2%	?	-19.4%	5.7%
Nc1cc[n+](CC(=O)c2ccccc2)cc1	?	?	?	i	/	-26.7%
CCOc1ccc(CNC(=O)CCc2cn(Cc3ccccc3)c3ccccc23)cc1	-23.6%	?	?	i	-7.3%	1.9%
Cc1ccc(CN2CCCN(C)CC2)c(C)c1	?	?	18.2%	i	-12.6%	-8.8%
CC1CC(=O)NN=C1c1ccc(NCCO)c([N+](=O)[O-])c1 (stereo unspecified)	-1.5%	2.1%	-0.9%	i	14.8%	-0.9%
CC(=O)Nc1cccc(Oc2nc(NCCN(C)C)nc3ccsc23)c1	-7.8%	-19.4%	16.5%	i	-2.6%	-2.3%
CCCC/C=C/[C@H](c1ccccc1)[C@H](CO)Cc1ccccc1	/	/	-23.7%	/	/	-25.0%
CCNc1cc2n(c(=O)n1)CCc1cc(OC)c(OC)cc1-2	-0.1%	-17.1%	3.1%	i	21.7%	-7.6%
COc1ccc(NC(=O)C2CCN(c3nc(-c4ccc(OC)c(OC)c4)no3)CC2)cc1Cl	4.11µM*	?	6.9%	i	20.0%	-2.6%
CCOC(=O)C1(CCCc2ccccc2)CCN(C(=O)Cn2nc(C)nc2C)CC1	23.1µM*	?	-9.5%	i	-29.8%	-10.8%
O=C(C1CCN(c2nnc(-n3cccc3)s2)CC1)N1CCOCC1	-8.4%	-8.1%	-3.4%	i	6.5%	-19.3%
O=C1NC[C@H](Cc2ccccc2)N(C[C@@H]2CCCN2C[C@H](Cc2ccccc2)N2C[C@H](Cc3ccccc3)N(CCc3ccccc3)C(=O)C2=O)C1=O	?	?	?	?	?	-4.3%
Oc1oc(-c2ccccc2)nc1C=Nc1ccccc1	-10.1%	-13.1%	?	i	51.0%	-17.1%
SMILES	TDP1 cell CPT	DT40 TDP1 no CPT	TGFb SMAD3 inh	S2 tox	ATXN2 expr inh	HepG2 tox
CCCCn1c(-c2ccc(S(=O)(=O)N3CCOCC3)cc2)csc1=Nc1ccccc1	13µM*	14.6µM*	-5.5%	/	/	-0.2%
Cc1c(C(=O)N2CCCC2)oc2c1-c1nn(CC(=O)NC(C)c3ccccc3)cc1CC2 (stereo unspecified)	?	23.1µM*	?	/	/	-6.7%
C/C(=N\Nc1cccc2cccnc12)c1ccc[nH]1	2.59µM*	4.61µM*	-2.3%	i	102.2%	-14.2%
COC(=O)c1sc(N)c(C(=O)OC)c1COC(=O)[C@@H](NS(=O)(=O)c1cccc(Cl)c1)C(C)C	?	18.4µM*	-14.8%	?	4.7%	-3.1%
CCC(Oc1ccccc1)C(=O)Nc1ccccc1N1CCCCC1 (stereo unspecified)	?	?	-26.6%	?	-1.1%	-9.3%
CCc1ccccc1NC(=O)CSc1nc(-c2cccc(Cl)c2)nc2c1Cc1c(CO)cnc(C)c1O2	2.1%	-3.6%	16.3%	i	1.8%	0.1%
Cc1ccc(CC2C(=O)N(c3nc(C)cc(C)n3)C(=O)C2C)cc1 (stereo unspecified)	1.4%	-20.1%	26.6%	i	-12.3%	22.0%
COc1ccc(C(=O)C2CCCN(Cc3cnc(N4CCOCC4)s3)C2)c(OC)c1 (stereo unspecified)	-16.8%	16.4µM*	?	i	-29.6%	-28.2%
O=C(CSc1ccccc1C(=O)O)NCc1ccccc1	14.1%	-9.1%	14.1%	i	1.3%	3.1%
CCn1ccc2cc(S(=O)(=O)N3CCCN(C(=O)Nc4cccc(Cl)c4)CC3)ccc21	/	/	?	i	-2.3%	-26.1%
O=C(c1cc(-c2ccncc2)nc2ccccc12)N1CCN(c2ccccc2O)CC1	?	?	-12.9%	i	-5.0%	-20.5%
Cc1cccc(C)c1-n1nnnc1C(c1ccnc2ccccc12)N(Cc1ccccc1)Cc1ccccc1 (stereo unspecified)	?	?	/	?	-29.4%	/
CCOC(=O)CN1CCCC1=O	/	/	/	i	11.7%	/
Cc1nc(-c2ccc(C)c(S(=O)(=O)N3CCC(C(=O)NCc4ccc(F)cc4)CC3)c2)no1	2.59µM*	5.17µM*	-2.9%	i	-13.4%	-20.1%
COc1ccc(C(=O)C2CCCN(Cc3ccc4nonc4c3)C2)c(OC)c1 (stereo unspecified)	11.6µM*	?	?	i	-37.1%	6.4%
